ERAP1 inh – human ERAP1 aminopeptidase inhibitors, primary screen, biochemical, single point, plate reader; Endoplasmic reticulum aminopeptidase 1 (Homo sapiens), Q9NZ08; inhibition, % at 10.7 µM; actives 0.15% (n = 340,000); recombinant ERAP1, Leu-AMC fluorescence, 60 min;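 active means mean replicate inhibition of at least 30%, or all replicates individually reaching that 30% level; inactive means mean below 30% and not every replicate reaching it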;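 further: 0% = neutral control wells and 100% = L-leucinethiol positive control wells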
CASP6 VEID inh – human caspase-6 inhibitors, primary screen, biochemical, VEID-R110 fluorescence, single point, set 2 | P55212 | purified caspase-6, Z-VEID-R110 cleavage fluorescence | inhibition, % at 12.5 µM | AID 686996, 2013 | actives 0.53% (n = 350,000);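 active means mean inhibition across replicates at least about 35%, with every replicate also reaching that limit, limit read from the data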;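 further: 0% = median of neutral control wells and 100% = no fluorescence left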
Target sequence (P55212 24-179 limits assumed): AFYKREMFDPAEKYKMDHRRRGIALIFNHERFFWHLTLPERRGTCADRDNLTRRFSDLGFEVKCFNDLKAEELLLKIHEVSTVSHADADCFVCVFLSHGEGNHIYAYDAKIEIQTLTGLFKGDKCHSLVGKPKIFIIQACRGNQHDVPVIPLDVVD
Target sequence (P55212 194-293 limits assumed): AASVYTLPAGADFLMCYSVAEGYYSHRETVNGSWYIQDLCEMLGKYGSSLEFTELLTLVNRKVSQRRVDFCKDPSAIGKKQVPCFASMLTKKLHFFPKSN
FGF22 binding-1 – binders of human FGF22 protein, primary screen, FGF22 synaptogenesis inhibitor project, biophysical, thermal shift, single point; Fibroblast growth factor 22 (Homo sapiens), Q9HCT0; activity (Tm shift, normalised), % at 9.99 µM; actives 1.5% (n = 340,000); AID 651658, 2012; recombinant FGF22 thermal shift, SYPRO orange fluorescence; percent of sucrose octasulfate shift, DMSO zero;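 active means mean Tm shift, scaled 0 neutral to 100 positive control, at about 1.3% or above, every replicate too, limit read from the data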
Target sequence (Q9HCT0 whole entry, looked up): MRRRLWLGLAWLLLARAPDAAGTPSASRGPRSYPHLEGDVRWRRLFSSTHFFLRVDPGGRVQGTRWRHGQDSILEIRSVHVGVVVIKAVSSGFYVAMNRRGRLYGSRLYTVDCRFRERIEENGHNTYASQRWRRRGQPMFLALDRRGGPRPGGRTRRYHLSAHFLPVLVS
SIRT5 inh – SIRT5 desuccinylase inhibitors, primary screen, biochemical, fluorescence imaging, single point, set 5. Purified SirT5, succinyl-peptide AMC, trypsin-coupled fluorescence. inhibition, % at 15 µM. actives 1.1% (n = 330,000). AID 652115, 2013; in the data active means inhibition above about 15%
INS-1E GSIS act – GLuc luminescence reporter in INS-1E cells, primary screen for activators of glucose-dependent secretion of insulin; INS-1E GLuc reporter insulin secretion, 2-3 h; activation, % at 16.6 µM; actives 0.61% (n = 370,000);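 active means lowest replicate activation of at least 40%, so every replicate reaches that level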;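 further: 0% = median of neutral control wells and 100% = median of IBMX positive control wells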
FGF22 binding-2 – binders of human FGF22 protein, dose response, FGF22 synaptogenesis inhibitor project, biophysical, thermal shift, cherry-pick retest; actives 2% (n = 1,000); thermal shift activity, °C (ΔTm) at 38 µM; recombinant FGF22 thermal shift, SYPRO orange fluorescence; shares compounds with FGF22 binding-1;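 active means fitted rise in melting shift crosses a set limit at or below the top valid dose tested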
SYPRO no-protein – compound-only thermal shift signal without protein, dose response, artefact control for FGF22 binder project, biochemical, cherry-picked samples, RT-PCR instrument; AC50, µM (top dose mostly 38 µM); actives 2% (n = 1,000); compound-only SYPRO orange thermal shift counter-screen, no protein; shares compounds with FGF22 binding-1;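 active means rising signal whose fitted curve reaches the 0.54 level within the top valid dose, showing a melting point, actives reach about 13 µM in these data; inactive means the rest, including activity in the opposite direction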; further: value is where the raw curve crosses a fixed level and not half-maximal
CASP1 counter – human caspase-1 inhibitors, dose response, selectivity assay for caspase-6 inhibitor project, biochemical, Z-YVAD-R110 fluorescence, cherry-pick, set 2; shares compounds with CASP6 VEID inh; purified caspase-1, Z-YVAD-R110 cleavage fluorescence; activity change, negative = inhibition, % at 35 µM; 100 tested, under 10 active; AID 743289, 2014;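 active means compounds lowering fluorescence whose fitted half-maximal concentration is no more than twice their top tested dose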
The depositor's hits bear a star. Compounds with a hit are over-represented: about 3.3% of the library has one in this group of screens.

Results for C/C=C/c1ccc([C@@H]2[C@H]3CN(C(=O)Cc4ccncc4)CCCCN3[C@H]2CO)cc1 ?
ERAP1 inh: 1; CASP6 VEID inh: 1; FGF22 binding-1: 1.3*; SIRT5 inh: 1; INS-1E GSIS act: 3; FGF22 binding-2: 0.039; SYPRO no-protein: inactive

Results for Cc1ccc(OCCSC2=NN2c2cc(C)nc(N)n2)cc1 ?
ERAP1 inh: 2; CASP6 VEID inh: -1; FGF22 binding-1: 0; SIRT5 inh: 21*; INS-1E GSIS act: 14

How did CC(C)c1ccc(-n2c(O)c(/C=N/NC(=O)c3ccccc3O)c(=O)[nH]c2=S)cc1 do in these assays?
CASP6 VEID inh: 22; FGF22 binding-1: 1.4*; SIRT5 inh: 1; INS-1E GSIS act: -4; FGF22 binding-2: 0.37; SYPRO no-protein: inactive

Results for CC(Cc1ccc(O)cc1)NCC(O)c1ccc(O)c(O)c1 (stereo unspecified) ?
ERAP1 inh: -4; CASP6 VEID inh: 73*; FGF22 binding-1: 0; SIRT5 inh: 6; CASP1 counter: -4

Results for O=C(Cc1ccccc1)N1CCCCN2[C@@H](CO)[C@H](c3ccc(C#Cc4ccccc4)cc3)[C@@H]2C1 ?
ERAP1 inh: -3; CASP6 VEID inh: 1; FGF22 binding-1: 0; SIRT5 inh: -3; INS-1E GSIS act: -22

What do the screens show for `N#Cc1ccc(-c2ccc([C@H]3[C@@H](CO)N4CCCCN(C(=O)Cc5ccccc5)C[C@H]34)cc2)cc1`?
ERAP1 inh: -3; CASP6 VEID inh: -2; FGF22 binding-1: 1; SIRT5 inh: 2; INS-1E GSIS act: -23

What do the screens show for `CN1CCc2cc3c(c4c2C1Cc1ccccc1-4)OCO3` (stereo unspecified)?
ERAP1 inh: -2; CASP6 VEID inh: 84*; FGF22 binding-1: 0; SIRT5 inh: 1; INS-1E GSIS act: -32; CASP1 counter: -1

How did CCOc1ccc(CN2CCN(C(=O)Cc3ccccc3)CC2)cc1 do in these assays?
ERAP1 inh: -1; CASP6 VEID inh: -2; FGF22 binding-1: 0; SIRT5 inh: 0; INS-1E GSIS act: 5

What do the screens show for `CCCNC(=O)N1[C@@H]2Cn3c(ccc(-c4ccccc4OC)c3=O)[C@H]1[C@@H](C(=O)O)[C@@H]2CO`?
ERAP1 inh: -2; CASP6 VEID inh: 1; FGF22 binding-1: 0; SIRT5 inh: -21; INS-1E GSIS act: 19

What do the screens show for `CCOC(=O)C(c1c(O)c2ccccc2oc1=O)c1c(O)c2ccccc2oc1=O`?
ERAP1 inh: -2; CASP6 VEID inh: 3; FGF22 binding-1: 1.8*; SIRT5 inh: 2; INS-1E GSIS act: 0; FGF22 binding-2: 0.003; SYPRO no-protein: inactive

Results for CN1CCc2cc(O)cc3c2[C@H]1Cc1ccc(O)c(O)c1-3 ?
ERAP1 inh: -26; CASP6 VEID inh: 7; FGF22 binding-1: -1; SIRT5 inh: 3; INS-1E GSIS act: -4

Results for COC(=O)[C@@H]1[C@@H](CO)[C@@H]2Cn3c(ccc(C4=CCCC4)c3=O)[C@H]1N2CC1CCCC1 ?
ERAP1 inh: -4; CASP6 VEID inh: 2; SIRT5 inh: 2; INS-1E GSIS act: 8

What do the screens show for `COc1ccc(C#Cc2ccc3c(c2)O[C@H](CN(C)S(=O)(=O)c2ccccc2F)[C@@H](C)CN([C@@H](C)CO)S3(=O)=O)cc1`?
ERAP1 inh: -3; CASP6 VEID inh: 6; FGF22 binding-1: 2.1*; SIRT5 inh: 15*; INS-1E GSIS act: -18; FGF22 binding-2: 0.016; SYPRO no-protein: 2.4µM*

Results for BrCCc1ccccc1 ?
ERAP1 inh: 4; CASP6 VEID inh: 1; FGF22 binding-1: 0; INS-1E GSIS act: 6
